Assay results taken from PubChem BioAssay (NCI).
This is part of a sample that, as a whole, favours compounds with a hit. Of some 83,000 tested, about 20% had one in any assay.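 Growth was measured after 48 h exposure to one concentration of compound in 96-well plates. Values under 10 count as active.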 Unmarked numbers belong to inactive results. The source made the active and inactive calls.

test system: NCI-H226 lung; assay: NCI-60 one-dose screen, 48 h (100 = growth as untreated, 0 = no growth, -100 = all killed); details: 10 µM

Question: With `C[n+]1c2ccccc2nc2ccccc21` as the compound, how does the growth read?
Answer: 42.2%

Question: `C=CCn1c(SCC(=O)Nc2ccc(C(=O)/C=C/c3ccc(OC)cc3)cc2)nnc1-c1ccc(OC)c(OC)c1` was tested. Which growth did it give?
Answer: 82.7%

Question: `Cc1n[nH]c(C)c1N=Nc1cccc2c1C(=O)c1ccccc1C2=O` was tested. Which growth did it give?
Answer: 87.4%

Question: `CC[C@H]1OC(=O)[C@H](C)[C@@H](O[C@H]2C[C@@](C)(OC)[C@@H](O)[C@H](C)O2)[C@H](C)[C@@H](O[C@@H]2O[C@H](C)C[C@H](N(C)C)[C@H]2O)[C@](C)(OC)C/C(C)=C2/O[C@@]1(C)C=C2C` was tested. Which growth did it give?
Answer: 84.6%

Question: `CCOC(=O)CN(c1sc(C)c(C)c1C(=O)OCC)S(=O)(=O)c1ccc(C)cc1` was tested. Which growth did it give?
Answer: 77.2%

Question: Which growth does the source give for `Cc1noc(C)c1CSc1ccccc1C(=O)N1CCN(c2cccc(C(F)(F)F)c2)CC1` here?
Answer: 75.6%

Question: For `O=C(CCCSc1nc(-c2ccccc2)cc(-c2ccc(Cl)cc2)n1)NO`, which growth is on record?
Answer: 10.6%

Question: Which growth does the source give for `O=C(Nc1ccc(F)cc1)c1cc2ccccc2cc1O` here?
Answer: 74.2%

Question: For `COc1ccc(-c2cc(-c3ccccc3)nc(SCCCCCCC(=O)NO)n2)cc1`, which growth is on record?
Answer: 72.3%

Question: For `COc1cc2c(cc1NC(=O)C(F)(F)F)-c1ccc(NC(=O)C(F)(F)F)cc1C2`, which growth is on record?
Answer: 47.9%

Question: For `S=C(NCc1ccccc1)NCc1ccccc1`, which growth is on record?
Answer: 97.8%

Question: For `NNC(=O)Oc1c(Cl)cc(Cl)cc1[N+](=O)[O-]`, which growth is on record?
Answer: 106%

Question: For `Cc1c(Cl)cccc1NC(=O)CN1CCOCC1`, which growth is on record?
Answer: 106%

Question: How did the growth turn out when `O=C1c2ccccc2C(=O)N1CCCCNc1ccccc1` was run?
Answer: 91.7%

Question: For `COc1ccc2c(c1)CC=C1[C@@H]2CC[C@]2(C)C(=O)/C(=N/O)C[C@@H]12`, which growth is on record?
Answer: 87.6%

Question: For `CC(C)(C)OC(=O)CN1CCc2c(sc3ncnc(N/N=C/c4ccccc4Br)c23)C1`, which growth is on record?
Answer: 83.4%

Question: `COc1cc(/C=C/c2cc(/C=C/c3ccc(O)c(OC)c3)n(C(=O)Nc3ccccc3Cl)n2)ccc1O` was tested. Which growth did it give?
Answer: -3.72% (active)

Question: `O=C(CSc1nnc(-c2ccc(Cl)cc2)o1)Nc1ccc(C(=O)/C=C/c2ccc(Cl)cc2)cc1` was tested. Which growth did it give?
Answer: 93.3%

Question: With `Nc1nc(Cn2c(-c3nonc3N)nc3ccccc32)nc(N2CCCCC2)n1` as the compound, how does the growth read?
Answer: 94.4%

Question: With `CC(C)N(CCOc1ccc(-c2nc3sccn3c2-c2ccnc(S(C)(=O)=O)n2)cc1)C(C)C` as the compound, how does the growth read?
Answer: 87.7%

Question: Which growth does the source give for `O=C1CSC(=S)N1/N=C/c1ccc(Cl)s1` here?
Answer: 106%

Question: Which growth does the source give for `CCN(CC)CCOC(=O)c1cc(OCc2ccccc2)c(OCc2ccccc2)c(OCc2ccccc2)c1` here?
Answer: 73.6%

Question: For `CNC(=O)c1cc(Oc2ccc3c(c2)sc2nc(-c4ccc(N)cc4)cn23)ccn1`, which growth is on record?
Answer: 61.8%

Question: For `COc1ccc(-c2cc(-c3ccc(Cl)cc3)nc(SCCCCCCC(=O)NO)n2)cc1OC`, which growth is on record?
Answer: 69.3%

Question: For `O=C(O)COc1c(Cl)cc([N+](=O)[O-])cc1Cl`, which growth is on record?
Answer: 96.4%

Question: How did the growth turn out when `COC(=O)C1(O)NC(=C(C#N)C#N)C(C#N)=C1C(=O)c1ccc(OC)c(OC)c1` (stereo not given) was run?
Answer: 93.6%

Question: How did the growth turn out when `COc1ccc(C2=Cn3c(CCC(=O)c4nc5ccccc5[nH]4)nnc3SC2)cc1` was run?
Answer: 89.3%

Question: How did the growth turn out when `COc1cc2cc(Oc3ccc(NC(=O)c4cc(C(F)(F)F)cc(C(F)(F)F)c4)cc3)c(C)nc2cc1OC` was run?
Answer: 53.6%

Question: With `Oc1ccc(/C=N/N=C2c3ccccc3-c3ccccc32)c(O)c1` as the compound, how does the growth read?
Answer: 60.5%

Question: Which growth does the source give for `COc1cccc(C2C(C#N)=C(N)Oc3cc(N)ccc32)c1` (stereo not given) here?
Answer: 70%

Question: With `COc1ccc(C(c2ccc(OCCN(C)C)cc2)c2cc3ccccc3c3ccccc23)cc1` (stereo not given) as the compound, how does the growth read?
Answer: 87.5%

Question: Which growth does the source give for `Clc1nc2ccc(Br)cc2cc1-c1nc2ccccc2[nH]1` here?
Answer: 98.5%

Question: Which growth does the source give for `Cc1cccc(N=Cc2ccccc2O)c1C` here?
Answer: 104%

Question: For `CC(C)c1ccc(C(C)C(=O)N(CC2=C(C(C)c3ccccn3)c3ccccc3C2)C(C)C)cc1` (stereo not given), which growth is on record?
Answer: 57.1%

Question: How did the growth turn out when `CC(=O)N[C@H](C(=O)N[C@@H](CCCNC(=N)N)C(=O)N[C@@H](CCCCN)C(=O)N[C@@H](CCCNC(=N)N)C(=O)NC(C(=O)N[C@@H](CC(C)C)C(=O)N[C@@H](CCCNC(=N)N)C(=O)N[C@@]1(C)CCC/C=C\CCC[C@@](C)(C(=O)N[C@@H](CCCNC(=N)N)C(=O)N[C@@H](CCC(=O)O)C(=O)N[C@@H](CC(C)C)C(=O)N[C@H](C(=O)N[C@@H](CCC(=O)O)C(N)=O)C(C)C)NC(=O)[C@H](CCC(N)=O)NC(=O)[C@H](CC(C)C)NC(=O)[C@H](CC(C)C)NC1=O)[C@@H](C)O)C(C)C` (stereo not given in full) was run?
Answer: 7.17% (active)

Question: How did the growth turn out when `COc1cc2c(cc1NC(=O)C(Cl)Cl)-c1ccc(NC(=O)C(Cl)Cl)cc1C2` was run?
Answer: 19.3%

Question: How did the growth turn out when `CC1OC2CC(=O)OC2C2=C1C(=O)c1c(O)c3c(c(O)c1C2=O)C1CC(O)C3(O)C(C)O1` (stereo not given) was run?
Answer: -69% (active)

Question: With `COc1cc(-c2csc(NC(=O)Nc3ccc(Cl)c(C(F)(F)F)c3)n2)cc(OC)c1OC` as the compound, how does the growth read?
Answer: -6.43% (active)

Question: For `COc1cc2cc(Oc3ccc(NC(=O)Nc4ccc(C(F)(F)F)cc4)cc3)c(C)nc2cc1OC`, which growth is on record?
Answer: 20.9%

Question: With `COc1ccc(/C=C/C(=O)C(=O)/C=C/c2ccc(OC)c(OC)c2)cc1OC` as the compound, how does the growth read?
Answer: 38.9%
